{
  "source": "PubChem BioAssay (NCI)",
  "note": "Compounds without any hit were thinned out: in the full panel of roughly 79,000, 15% have a hit. A number with no mark means an inactive call. The source made the active and inactive calls. Rule as the data show it: active = growth inhibition above about 70%; inactive = the rest.",
  "data": [
    {"assay": "NCI Yeast Anticancer Drug Screen. Data for the bub3 strain (AID 167)", "conditions": "S. cerevisiae bub3 mutant strain, at 50.0 µM, hits give high values", "how_it_was_run": "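Mutant yeast screening strain plus compound; vehicle-treated cultures serve as the 0% inhibition reference.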", "values": [
      {"smiles": "C#CC(C)(C)OC(=O)Nc1cccc(Cl)c1", "growth inhibition": "-20.6%"},
      {"smiles": "CCCCCCCCCCCCCC(=O)OCC(CCS(=O)(=O)O[C@H]1CC[C@@]2(C)C(=CC[C@@H]3C2CC[C@]2(C)C(=O)CCC32)C1)OC(=O)CCCCCCCCCCCCC", "note": "(stereo not given in full)", "growth inhibition": "-22.2%"},
      {"smiles": "C=CCc1oc(C)nc1CCCC", "growth inhibition": "5.85%"},
      {"smiles": "O=C(/C=N\\O)c1ccccc1[N+](=O)[O-]", "growth inhibition": "-1.35%"},
      {"smiles": "OC1CCC(c2ccccc2)CC1", "note": "(stereo not given)", "growth inhibition": "4.75%"},
      {"smiles": "C=C1CC[C@@H]2C(C)(C)CCC[C@@]2(C)[C@@H]1Cc1cc(O)ccc1O", "growth inhibition": "87.9% (active)"},
      {"smiles": "Cc1ccc(N=Nc2ccc(C)cc2NC(=O)Nc2cc(C)ccc2C)cc1", "growth inhibition": "26.1%"},
      {"smiles": "Cc1ccc(N2C(=O)CS/C2=C(\\C#N)c2nc3ccccc3[nH]2)cc1", "growth inhibition": "-76.8%"},
      {"smiles": "Cc1cc(Cl)ccc1OCC(=O)OCC(C)(C)[N+](=O)[O-]", "growth inhibition": "36.6%"},
      {"smiles": "CCOC(=O)C(=[N+]=[N-])C(=O)c1cc2ccccc2oc1=O", "growth inhibition": "-13.7%"},
      {"smiles": "CC(C)C(CC1CCCCC1)C(C)O", "note": "(stereo not given)", "growth inhibition": "-9.35%"},
      {"smiles": "Cc1ccc(-n2nc3c(c(C#N)c2=O)-c2ccccc2C3=O)cc1", "growth inhibition": "-2.7%"},
      {"smiles": "CS(=O)(=O)OCC(Cc1ccccc1)N1C(=O)c2ccccc2C1=O", "note": "(stereo not given)", "growth inhibition": "26.9%"},
      {"smiles": "C/C(CCc1ccccc1)=N\\Nc1ccc([N+](=O)[O-])cc1[N+](=O)[O-]", "growth inhibition": "-17.4%"},
      {"smiles": "Cc1cc(=O)n(C)c2ccc(N)cc12", "growth inhibition": "10.5%"},
      {"smiles": "c1ccc(C2=NC3CCCCC3S2)cc1", "note": "(stereo not given)", "growth inhibition": "-5.55%"},
      {"smiles": "O=C1OC(c2ccccc2)=CC1(Cc1ccccc1)Cc1ccccc1", "growth inhibition": "2.6%"},
      {"smiles": "COc1ccccc1C(=O)N/N=C/c1ccccc1Cl", "growth inhibition": "9.05%"},
      {"smiles": "c1cc(OCC2CO2)ccc1OCC1CO1", "note": "(stereo not given)", "growth inhibition": "8.8%"},
      {"smiles": "C[C@@]1(NC(=O)Cc2ccccc2)C(=O)N2CCS[C@@]21c1ccccc1", "growth inhibition": "12.8%"},
      {"smiles": "N#CC(CN1CCOCC1)[N+](=O)[O-]", "note": "(stereo not given)", "growth inhibition": "16.6%"},
      {"smiles": "COC1NC(=O)Oc2ccccc21", "note": "(stereo not given)", "growth inhibition": "-12.5%"},
      {"smiles": "C/C(CC(=O)Nc1cccc([N+](=O)[O-])c1)=N\\NC(=O)CC#N", "growth inhibition": "-8.45%"},
      {"smiles": "O=C1OC(c2ccccc2)(c2ccc(Cl)cc2)CC1/C=C(\\c1ccccc1)c1ccc(Cl)cc1", "note": "(stereo not given)", "growth inhibition": "-7.4%"},
      {"smiles": "CO/C=C/c1cc2c(cc1Br)OCO2", "growth inhibition": "11.4%"},
      {"smiles": "C=C1C(=O)O[C@H]2[C@H]1CC(=O)/C(C)=C/CC[C@@]1(C)O[C@@H]21", "growth inhibition": "25.6%"},
      {"smiles": "COc1ccc(C2SC(N)=Nc3c2c(C)nn3C(=O)c2ccc(Cl)cc2)cc1", "note": "(stereo not given)", "growth inhibition": "-11.3%"},
      {"smiles": "OCc1ccc2[n+](c1)CCC1c3ccccc3NC21", "note": "(stereo not given)", "growth inhibition": "-26.3%"},
      {"smiles": "N#Cc1c(-c2ccccc2)cc(-c2ccccc2)[nH]c1=O", "growth inhibition": "3.5%"},
      {"smiles": "CC(=O)c1cc(-c2ccccn2)c(=O)n2ccccc12", "growth inhibition": "5.25%"},
      {"smiles": "CC(=O)NC(=O)NC1=NCCC(=O)N1CCc1c[nH]c2ccccc12", "growth inhibition": "-19.1%"},
      {"smiles": "COC(=NC(C)C)NC(C)C", "growth inhibition": "5.4%"},
      {"smiles": "NC(Cc1c[nH]c2ccc(F)cc12)C(=O)O", "note": "(stereo not given)", "growth inhibition": "-14.4%"},
      {"smiles": "COC(=O)c1cc(-c2ccc(OC)cc2)[nH]c(=O)c1C#N", "growth inhibition": "26.1%"},
      {"smiles": "CCCCCCCCCCCCCCCCCCCCCCCCCCCCCCCCCCCCSC(=N)N", "growth inhibition": "-0.25%"},
      {"smiles": "c1cc2nc(c1)CSCCCCCCCSC2", "growth inhibition": "52.4%"},
      {"smiles": "COC(=O)COc1cc2c(cc1C(C)c1ccc(O)cc1)OCO2", "note": "(stereo not given)", "growth inhibition": "99.2% (active)"},
      {"smiles": "O=C(O)c1cc2cc(O)ccc2[nH]1", "growth inhibition": "10.4%"},
      {"smiles": "COc1cc(/C=C/C(=O)c2sc(-n3nc(-c4ccccc4)cc3-c3ccccc3)nc2C)ccc1O", "growth inhibition": "26.4%"},
      {"smiles": "CCCCCCCCS(=O)(=O)N(C)C", "growth inhibition": "-31.1%"}
    ]}
  ]
}
